Data on 25 compounds can be found in ChEMBL document CHEMBL4296183, “CO-ADD screening of NIH NCI Natural Product Set III” (2020).

Entries with a potency or affinity are not part of this list.

The term Inhibition denotes the drop in the measured response relative to a control, in per cent.

The subject of one assay is Klebsiella pneumoniae. To be noted: Concentration 20 uM; ASSAY_TEST Inhibition of Bacterial Growth; detection method Absorption (OD600); MEDIA CAMHB; plate type 384well; NBS; CORNING #3640; time 18 hr.
`CC(=O)Oc1ccc2ccc(=O)oc2c1OC(C)=O`: the Inhibition worked out at 9%. Same read-out and setting: under `CCC1OC(=O)C(C)C(OC2CC(C)(O)C(O)C(C)O2)C(C)C(O)C(C)(O)CC(C)C(=O)C(C)C(O)C1C` (centres undefined) stands 3.36%. Same read-out and setting: under `COc1cc([C@@H]2c3cc4c(cc3[C@@H](OC3OC5CO[C@@H](c6cccs6)OC5C(O)C3O)[C@H]3COC(=O)[C@H]23)OCO4)cc(OC)c1O` (some centres undefined) stands -0.01%. Same read-out and setting: the result for `O=c1oc2cc(O)ccc2c2oc3cc(O)ccc3c12` [COUMESTROL] reads -3.39%. For the compound `CC1(C)CCCC2(C)C3=C(CCC12)C(=O)OC3` (centres undefined), the Inhibition is 7.04%. Still for that read-out and setting: the result for `CC[C@]1(O)C[C@H]2CN(CCc3c([nH]c4ccccc34)[C@@](C(=O)OC)(c3cc4c(cc3OC)N(C=O)[C@H]3[C@@](O)(C(=O)OC)[C@H](OC(C)=O)[C@]5(CC)C=CCN6CC[C@]43[C@@H]65)C2)C1.O=S(=O)(O)O` [VINCRISTINE SULFATE] reads 1.69%; that for `CC(=O)CCCCn1c(=O)c2c(ncn2C)n(C)c1=O` [PENTOXIFYLLINE], -2.03%; that for `CN1CCc2cc3c(cc2C(=O)Cc2ccc4c(c2C1)OCO4)OCO3.Cl` [PROTOPINE HYDROCHLORIDE], 4.34%.

Consider `O=c1oc2c(O)c(O)cc3c(=O)oc4c(O)c(O)cc1c4c23` [ELLAGIC ACID], for which the Inhibition came out at 25.12%. Same read-out and setting: under `COc1ccc2c(c1OC)C(=O)O[C@@H]2[C@H]1c2c(cc3c(c2OC)OCO3)CCN1C` [NOSCAPINE] stands -0.26%. The same measure, in the same setting: the result for `CCCCCc1cc(O)cc2c1Oc1cc(O)cc(C(=O)CCCC)c1C(=O)O2` reads -6.31%; that for `COC(=O)C1C(O)CCC2CN3CCc4c([nH]c5ccccc45)C3CC21` (centres undefined), 13.74%; that for `COc1ccc(C2CC(=O)c3c(O)cc(OC4OC(CO)C(O)C(O)C4OC4OC(C)C(O)C(O)C4O)cc3O2)cc1O` (centres undefined), 1.79%. Take `CC1(C)CC23C4COC(=O)C2CCC1C3CC4=O` (centres undefined): the Inhibition was -5.19%.

For the compound `CC1(C)C(=O)N2c3ccccc3C3(CC(N4C(=O)c5ccccc5C4=O)C(=O)O3)C2N1C(=O)OCc1ccccc1` (centres undefined), the Inhibition was -2.04%. Same read-out and setting: the result for `COC(=O)NC1C(C)OC(OC2C/C=C(/C)C3C=CC4C(OC5CC(OC6CCC(OC7CC(O)C(OC8CCC(O)C(C)O8)C(C)O7)C(C)O6)C(OC(C)=O)C(C)O5)C(C)CC(C)C4C3(C)/C(O)=C3/C(=O)OC4(CC(C=O)=CC(O)C4/C=C\2C)C3=O)CC1(C)[N+](=O)[O-]` (centres undefined) reads 4.04%. As for `C=C1C(=O)O[C@@H]2[C@H]3O[C@]3(C)CC/C=C(\C)CC[C@@H]12`, the Inhibition is 3.51%.

Consider `CC(C)=CC(=O)OC1C2C(C)C(=O)OC2C(O)C(C)C2C=CC(=O)C21C` (centres undefined), for which the Inhibition is reported as 13.7%.

Take `COc1cc2c(c(OC)c1OC)-c1ccc(OC)c(=O)cc1[C@@H](NC(C)=O)CC2` [COLCHICINE]: the Inhibition is 3.13%. Still for that read-out and setting: the result for `COC(=O)[C@@H]1[C@H]2C[C@@H]3c4[nH]c5ccccc5c4CCN3C[C@@H]2CC[C@@H]1O` reads -5.72%. On to `COc1cc(C)c2c(c1C=O)Oc1c(c(C)c(O)c3c1C(O)OC3=O)OC2=O` (centres undefined) [STICTIC ACID], for which the Inhibition is -0.81%.

On to `C[C@@H]1C(=O)C[C@H]2C(C)(C)CCC[C@]2(C)[C@@]1(O)CCc1ccoc1`, for which the Inhibition is given as -12.83%.

On to `CCC1NC(=O)C(NC(=O)c2ncccc2O)C(C)OC(=O)C(c2ccccc2)NC(=O)C2CC(=O)CCN2C(=O)C(Cc2ccccc2)N(C)C(=O)C2CCCN2C1=O` (centres undefined), for which the Inhibition is listed as 4.35%. Still for that read-out and setting: under `COC(=O)C1C2CC3c4[nH]c5cc(OC)ccc5c4CCN3CC2CC(OC(=O)CCc2cc(OC)c(OC)c(OC)c2)C1OC` (centres undefined) stands -7.51%; under `COc1ccc2c(c1)O[C@H]1c3ccc(O)cc3OC[C@@H]21`, -2.42%.

The subject of another assay is Candida albicans. As to conditions: 20 µM.
Take `CC(=O)Oc1ccc2ccc(=O)oc2c1OC(C)=O`: the Inhibition was -1.13%.

`CCC1OC(=O)C(C)C(OC2CC(C)(O)C(O)C(C)O2)C(C)C(O)C(C)(O)CC(C)C(=O)C(C)C(O)C1C` (centres undefined): the Inhibition was 1.65%.

As to `COc1cc([C@@H]2c3cc4c(cc3[C@@H](OC3OC5CO[C@@H](c6cccs6)OC5C(O)C3O)[C@H]3COC(=O)[C@H]23)OCO4)cc(OC)c1O` (some centres undefined), the Inhibition was 0.54%. `O=c1oc2cc(O)ccc2c2oc3cc(O)ccc3c12` [COUMESTROL]: the Inhibition came out at 2.68%. For the compound `CC1(C)CCCC2(C)C3=C(CCC12)C(=O)OC3` (centres undefined), the Inhibition came to 0.95%. On the same count and under the same terms, under `CC[C@]1(O)C[C@H]2CN(CCc3c([nH]c4ccccc34)[C@@](C(=O)OC)(c3cc4c(cc3OC)N(C=O)[C@H]3[C@@](O)(C(=O)OC)[C@H](OC(C)=O)[C@]5(CC)C=CCN6CC[C@]43[C@@H]65)C2)C1.O=S(=O)(O)O` [VINCRISTINE SULFATE] stands -0.39%. The same measure, in the same setting: under `CC(=O)CCCCn1c(=O)c2c(ncn2C)n(C)c1=O` [PENTOXIFYLLINE] stands 4.24%; under `CN1CCc2cc3c(cc2C(=O)Cc2ccc4c(c2C1)OCO4)OCO3.Cl` [PROTOPINE HYDROCHLORIDE], -1.7%; under `O=c1oc2c(O)c(O)cc3c(=O)oc4c(O)c(O)cc1c4c23` [ELLAGIC ACID], 8.04%. Same read-out and setting: the result for `COc1ccc2c(c1OC)C(=O)O[C@@H]2[C@H]1c2c(cc3c(c2OC)OCO3)CCN1C` [NOSCAPINE] reads -0.41%; that for `CCCCCc1cc(O)cc2c1Oc1cc(O)cc(C(=O)CCCC)c1C(=O)O2`, 2.52%; that for `COC(=O)C1C(O)CCC2CN3CCc4c([nH]c5ccccc45)C3CC21` (centres undefined), 1.54%. For `COc1ccc(C2CC(=O)c3c(O)cc(OC4OC(CO)C(O)C(O)C4OC4OC(C)C(O)C(O)C4O)cc3O2)cc1O` (centres undefined), the Inhibition is -1.53%. Same read-out and setting: under `CC1(C)CC23C4COC(=O)C2CCC1C3CC4=O` (centres undefined) stands 0.59%. Regarding `CC1(C)C(=O)N2c3ccccc3C3(CC(N4C(=O)c5ccccc5C4=O)C(=O)O3)C2N1C(=O)OCc1ccccc1` (centres undefined), the Inhibition was 1.22%.

As for `COC(=O)NC1C(C)OC(OC2C/C=C(/C)C3C=CC4C(OC5CC(OC6CCC(OC7CC(O)C(OC8CCC(O)C(C)O8)C(C)O7)C(C)O6)C(OC(C)=O)C(C)O5)C(C)CC(C)C4C3(C)/C(O)=C3/C(=O)OC4(CC(C=O)=CC(O)C4/C=C\2C)C3=O)CC1(C)[N+](=O)[O-]` (centres undefined), the Inhibition stood at 4.81%. Still for that read-out and setting: the result for `CC(C)=CC(=O)OC1C2C(C)C(=O)OC2C(O)C(C)C2C=CC(=O)C21C` (centres undefined) reads 0.18%. Same read-out and setting: under `COc1cc2c(c(OC)c1OC)-c1ccc(OC)c(=O)cc1[C@@H](NC(C)=O)CC2` [COLCHICINE] stands -0.28%; under `COC(=O)[C@@H]1[C@H]2C[C@@H]3c4[nH]c5ccccc5c4CCN3C[C@@H]2CC[C@@H]1O`, -3.73%; under `COc1cc(C)c2c(c1C=O)Oc1c(c(C)c(O)c3c1C(O)OC3=O)OC2=O` (centres undefined) [STICTIC ACID], -4.28%. As for `C[C@@H]1C(=O)C[C@H]2C(C)(C)CCC[C@]2(C)[C@@]1(O)CCc1ccoc1`, the Inhibition is 5.12%. On to `CCC1NC(=O)C(NC(=O)c2ncccc2O)C(C)OC(=O)C(c2ccccc2)NC(=O)C2CC(=O)CCN2C(=O)C(Cc2ccccc2)N(C)C(=O)C2CCCN2C1=O` (centres undefined), for which the Inhibition was -3.25%. As for `COC(=O)C1C2CC3c4[nH]c5cc(OC)ccc5c4CCN3CC2CC(OC(=O)CCc2cc(OC)c(OC)c(OC)c2)C1OC` (centres undefined), the Inhibition was -0.42%. The same measure, in the same setting: under `COc1ccc2c(c1)O[C@H]1c3ccc(O)cc3OC[C@@H]21` stands 12.9%.
